Screening results as filed in PubChem.
HP1b binding inh: HTS for Inhibitors of HP1-beta Chromodomain Interactions with Methylated Histone Tails; Chromobox protein homolog 1 (Homo sapiens), P83916; AlphaScreen HP1-beta / biotin-H3K9me3 peptide binding; Potency, µM (highest dose often 114 µM), inactives show at the top dose activity change, negative = inhibition, actives largely listed as inhibitors; 390,000 compounds, 0.56% hits; AID 540317, 2011; further: nearly all actives have a fitted effect of over 70% in size
Target sequence (P83916 whole entry, looked up): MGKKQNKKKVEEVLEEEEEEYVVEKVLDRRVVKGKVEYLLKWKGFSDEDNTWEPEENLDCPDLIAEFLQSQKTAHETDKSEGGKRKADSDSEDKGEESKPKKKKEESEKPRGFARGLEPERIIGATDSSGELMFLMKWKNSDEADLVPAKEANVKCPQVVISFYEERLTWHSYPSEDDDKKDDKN
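AlphaScreen: HP1-beta (50 nM) preformed 30 min with biotin-H3(1-18)K9me3 peptide (50 nM) in PBS pH 7.4, 0.01% Tween-20. Compound added for 30 min at RT, then streptavidin donor/nickel chelate acceptor beads (10 ug/mL) for 30 min.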
Sfp inh: qHTS Assay for Inhibitors of Bacillus subtilis Sfp phosphopantetheinyl transferase (PPTase). Potency, µM, inactives show largest response in the series, negative = inhibition, hits mostly inhibitors. Biochemical Sfp PPTase activity, qHTS. 310,000 compounds, 3.5% hits. 4'-phosphopantetheinyl transferase ffp (Bacillus subtilis), Q9F4F7. AID 1490, 2009;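 further: the enzyme is Sfp with the accession as filed and its product quenches rhodamine fluorescence; 0% = enzyme reaction without inhibitor and -100% = no enzyme wells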
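Reaction rates are the 30-min fluorescence difference (ex 525, em 598 nm) in wells containing 15 nM Sfp, 5 uM rhodamine-CoA and 12.5 uM BHQ-2-YbbR at pH 7.6 with 10 mM MgCl2.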
G9a block: qHTS Assay for Inhibitors of Histone Lysine Methyltransferase G9a | Potency, µM (top dose mostly 102 µM), for inactives: at the highest dose activity, negative = inhibition, usual class: inhibitors | Histone-lysine N-methyltransferase EHMT2 (Homo sapiens), Q96KQ7 | 350,000 compounds, 8.8% hits | G9a H3K9 monomethylation, AlphaScreen, 2 h; further: on the % scale 0 is the no-effect control and ±100 the full control effect; nearly all actives have a fitted effect of over 75% in size
Target sequence (Q96KQ7 913-1193 limits assumed): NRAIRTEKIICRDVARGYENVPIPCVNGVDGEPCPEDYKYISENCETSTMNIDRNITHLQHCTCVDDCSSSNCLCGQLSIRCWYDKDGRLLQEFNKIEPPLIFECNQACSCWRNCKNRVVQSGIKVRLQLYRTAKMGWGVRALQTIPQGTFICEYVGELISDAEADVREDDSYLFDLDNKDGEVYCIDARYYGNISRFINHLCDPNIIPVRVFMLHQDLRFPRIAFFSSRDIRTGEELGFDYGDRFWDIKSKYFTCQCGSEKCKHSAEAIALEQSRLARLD
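Using a bead-based AlphaScreen, monomethylated H3K9 product from 2 h room-temperature reactions (G9a 20 nM, peptide 500 nM, SAM 20 uM) was detected with 0.5 ug/mL rabbit anti-H3K9me1 antibody.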
BAZ2B block: qHTS Assay for Inhibitors of BAZ2B. Bromodomain adjacent to zinc finger domain protein 2B (Homo sapiens), Q9UIF8. AlphaScreen BAZ2B-H3K14Ac peptide displacement. Potency, µM (titrated, usually from 114 µM), without a hit: top-dose activity change, negative = inhibition, hits mostly inhibitors. 360,000 compounds, 4.4% hits; further: on the % scale 0 is the no-effect control and ±100 the full control effect; nearly all actives have a fitted effect of over 60% in size
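Compounds, titrated to a top concentration of 110 uM, were incubated 30 min at room temperature with preformed BAZ2B/acetyl-K14 H3 peptide complex (50 nM each). Proximity signal was measured by AlphaScreen after 20 min with beads.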
L3MBTL1 inh-1: qHTS Assay for the Inhibitors of L3MBTL1; AlphaScreen L3MBTL1–H3K9me1 peptide binding; Potency, µM (titrated, usually from 57.1 µM), for the others: at the highest dose activity, negative = inhibition, hits mostly inhibitors; 230,000 compounds, 0.66% hits; AID 485360, 2010; further: on the % scale 0 is the no-effect control and ±100 the full control effect; nearly all actives have a fitted effect of over 60% in size
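AlphaScreen assay: L3MBTL1 (50 nM final) was preincubated 30 min at room temperature with biotinylated H3(1-15)K9me1 peptide (75 nM final), then 30 min with library compounds; streptavidin donor and nickel chelate acceptor beads (10 ug/mL final) added, 30 min dark.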
JMJD2A Tudor: qHTS Assay for Inhibitors of JMJD2A-Tudor Domain; Lysine-specific demethylase 4A (Homo sapiens), O75164; AlphaScreen JMJD2A-Tudor / H3K4me3 peptide binding; Potency, µM (series often up to 114 µM), inactives show at the top dose activity change, negative = inhibition, most hits filed as inhibitors; 390,000 compounds, 4.4% hits; further: on the % scale 0 is the no-effect control and ±100 the full control effect; nearly all actives have a fitted effect of over 50% in size
L3MBTL1 inh-2: qHTS Assay for the Inhibitors of L3MBTL1: Hit Validation | shares compounds with L3MBTL1 inh-1 | L3MBTL1 methyl-lysine binding inhibition, biochemical qHTS | Potency, µM, actives largely listed as inhibitors | 500 compounds, 91% hits | AID 540279, 2011; further: nearly all actives have a fitted effect of over 70% in size
L3MBTL1 ctr: qHTS Assay for the Inhibitors of L3MBTL1: Hit Validationin AlphaScreen Counterscreen; shares compounds with L3MBTL1 inh-1; AlphaScreen counterscreen, signal inhibition; Potency, µM (top dose mostly 57.1 µM), inactives show at the top dose activity change, negative = inhibition, usual class: inhibitors; 500 tested, under 10 active; AID 602224, 2012; further: 0% is about no effect
An asterisk follows results filed as active; ? = inconclusive; · = no result shown; ! = repeats disagree; [ ] = remark or other dose. Compounds with a hit are over-represented: about 12% of the library has one in this group of screens. The call rests on the fitted dose curve; in most records, active means well fitted curve in the direction sought with a large enough effect; inconclusive means small, poorly fitted or top-dose-only effect, or another doubt; inactive means no such curve, though single readings can be large; an effect the other way counts as inactive or inconclusive. Potency means the concentration at half of the fitted maximal effect.

SMILES	HP1b binding inh	Sfp inh	G9a block	BAZ2B block	L3MBTL1 inh-1	JMJD2A Tudor	L3MBTL1 inh-2	L3MBTL1 ctr
COc1ccc(-c2nc3n(n2)C(c2ccc(O)cc2)C(C(=O)Nc2cccnc2)=C(C)N3)cc1OC (stereo not given)	20.0%	·	-4.8%[59 µM]	-3.6%	·	-12.1%	·	·
C=CCn1c(C)cc(C(=O)Cn2ncc(Cl)c(Cl)c2=O)c1C	-3.0%	-5.9%	4.0%[59 µM]	?	14.1µM*	-28.4%	?	-0.1%
CCOC(=O)c1[nH]c(C)c(CCC(=O)Nc2cc(Cl)c(OC)cc2OC)c1C	0.2%[57 µM]	·	-26.9%[59 µM]	-11.1%	·	-35.4%	·	·
CC(=O)c1ccc(NC(=O)CC2Nc3cccc4cccc(c34)NC2=O)cc1 (stereo not given)	-8.7%	50.1µM*	?	?	3.55µM*	?	26.7*	?
COc1cccc(NS(=O)(=O)c2ccc3c(c2)CCC(=O)N3)c1	·	·	·	·	·	-2.7%	·	·
Cc1c(C(=O)OCCOC(C)C)[nH]c2c1C(=O)CC(c1ccco1)C2 (stereo not given)	-16.1%	?	44.7µM*	50.1µM*	25.1µM*	?	23.8*	-2.1%
COC(=O)[C@@H]1C[C@@]2(O)[C@H](O)[C@H](O)[C@H](O)C[C@H]2N1Cc1ccc(N2CCOCC2)cc1	·	4.7%	·	·	·	·	·	·
COc1cc(NC(=O)c2cc(-c3cccc(OC)c3)n[nH]2)cc(OC)c1	46.8%	·	-5.1%[59 µM]	-19.0%	·	-17.2%	·	·
Cc1c(Cl)cccc1NC(=O)CSc1nc(=O)[nH]c2c1CCCC2	16.1%	·	13.9%[59 µM]	-3.9%	·	-3.9%	·	·
CC(=O)Nc1ccc2c(COC(=O)CC3Sc4ccccc4NC3=O)cc(=O)oc2c1 (stereo not given)	?	-2.1%	·	56.2µM*	25.1µM*	79.4µM*	8.44*	10.9%
COc1ccc(-c2nc(C)c(CCNC(=O)c3ccccc3Br)s2)cc1OC	23.5%[57 µM]	·	8.8%[59 µM]	-4.4%	·	-2.6%	·	·
Cc1c(C(=O)OCc2ccccc2)[nH]c2c1C(=O)CC(c1ccco1)C2 (stereo not given)	70.8µM*	39.8µM*	?	50.1µM*	25.1µM*	25.1µM*	15*	10.1%
O=C(Nc1ccc(F)cc1F)c1noc2c1CCC2	?	2.0%	?	56.2µM*	31.6µM*	79.4µM*	6.7*	6.3%
CCS(=O)(=O)N1Cc2ccccc2CC1C(=O)Nc1nnc(SCc2ccc(C#N)cc2)s1 (stereo not given)	24.1%	6.0%	44.7µM*	2.5%	17.8µM*	-17.6%	3.36*	20.3%
O=C(O)c1cccc(-n2cccc2/C=C2/NC(=O)N(Cc3ccccc3F)C2=O)c1	-25.7%	50.1µM*	44.7µM*	50.1µM*	31.6µM*	-16.5%[11.4 µM]	5.97*	9.2%
Cc1nc(CN2CCN(C(=O)NC3(c4ccccc4)CC3)CC2)cs1	28.7%	15.3%	-5.8%[12.7 µM]	1.3%	·	14.4%[11.4 µM]	·	·
O=[N+]([O-])c1cc(F)c2cccnc2c1O	10.7%	?	8.91µM*	11.2µM*	12.6µM*	10µM*	5.97*	-60.1%
CCn1c2ccccc2c2cc(NC(=O)CN3CCCC3)ccc21	-13.8%	5.5%	?	-42.9%	·	?	·	·
Cc1ccc(/C=C2\SC(=S)N(C3CCS(=O)(=O)C3)C2=O)o1 (stereo not given)	-35.8%	50.1µM*	·	39.8µM*	25.1µM*	?	21.2*	-3.6%
CCCC[N+](C)(C)CCC(=O)NC(C)(C)CS(=O)(=O)[O-]	?	-4.2%	?	50.1µM*	20µM*	56.2µM*	21.2*	-0.7%
O=c1cc(-c2ccccc2Cl)c2c([nH]1)CCC2	23.4%	-14.9%	?	-4.3%	28.2µM*	-31.2%	?	7.9%
Cc1ccc(S(=O)(=O)CCC(=O)NCCN2C(=O)S/C(=C\c3ccccc3)C2=O)cc1	27.4%	-4.1%	9.2%	10.9%	-4.5%	-10.7%	·	·
CC(C)C(=O)Nc1cccc(C(=O)Nc2ccc(S(=O)(=O)Nc3nccs3)cc2)c1	-21.5%	22.7%	-12.3%	-3.5%	·	-18.2%	·	·
CCOC(=O)c1[nH]c2c(c1C)C(=O)CC(c1ccco1)C2 (stereo not given)	-14.7%	25.1µM*	?	44.7µM*	31.6µM*	56.2µM*	21.2*	6.7%
Cc1nn(C(C)C(=O)Nc2ccccc2C(F)(F)F)c(=O)c2c1sc1ccccc12 (stereo not given)	40.6%	·	?	-13.7%	·	-8.3%	·	·
SMILES	HP1b binding inh	Sfp inh	G9a block	BAZ2B block	L3MBTL1 inh-1	JMJD2A Tudor	L3MBTL1 inh-2	L3MBTL1 ctr
Cc1cc(C)c(NS(=O)(=O)c2ccccc2)c(C)c1	14.8%[57 µM]	·	·	·	·	-1.4%	·	·
Cc1ccc(C(=O)N2CCN(c3ccccc3F)CC2)cc1NC(=O)c1nsc2ccccc12	10.7%[57 µM]	·	-5.1%[59 µM]	1.1%	·	-28.9%	·	·
O=c1nc(/C=C/c2ccc(O)c(O)c2)oc2ccccc12	-6.3%	4.5%	39.8µM*	?	28.2µM*	-28.6%	1.89*	-1.7%
COC(=O)N1CCC2(CCCN(Cc3ccccc3)C2)CC1	·	-4.1%	3.5%[12.7 µM]	·	·	·	·	·
COCCOC(=O)c1[nH]c2c(c1C)C(=O)CC(c1ccco1)C2 (stereo not given)	50.1µM*	-25.7%	50.1µM*	50.1µM*	31.6µM*	44.7µM*	15*	-1.5%
Cc1ccc(NC(=O)CN2C(=O)N/C(=C/c3cccn3-c3ccc(C(=O)O)cc3)C2=O)cc1	2.82µM*	50.1µM*	8.91µM*	3.98µM*	2.24µM*	3.16µM*	0.474*	?
CC(NC(=O)CSc1nc2sc3c(c2c(=O)n1-c1ccccc1)CCCC3)c1ccccc1 (stereo not given)	11.2%	12.1%	15.0%[59 µM]	6.2%	-2.4%	-26.0%	·	·
COc1ccc(NC(=O)c2ccccc2Sc2ccc(NC(C)=O)nc2)cc1	7.4%	11.5%	20µM*	?	?	-24.5%	·	·
